Structures are written as SMILES. Compounds without any hit were thinned out: in the full panel of roughly 83,000, 20% have a hit.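 Single-concentration screen, 48 h exposure, 96-well plates. Endpoint: percent growth. Below 10 = active.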 A number with no mark means an inactive call. Activity calls are given as the source filed them.

Common to all, as to experiment: NCI-60 one-dose screen, 48 h (100 = growth as untreated, 0 = no growth, -100 = all killed)
Details in all cases: 10 µM unless noted

For experiment [1], the system named is HCT-15 colon.
Experiment [2] concerns HT29 colon.
Experiment [3] has as its system SNB-75 CNS.
For experiment [4], the system named is SNB-19 CNS.
Experiment [5] has as its system U251 CNS.
The subject of experiment [6] is PC-3 prostate.
In experiment [7] the test system is SK-MEL-5 melanoma.
For experiment [8], the system named is UACC-62 melanoma.
Experiment [9] concerns LOX IMVI melanoma.
The subject of experiment [10] is SK-MEL-28 melanoma.
The test system of experiment [11] is SK-MEL-2 melanoma.
The subject of experiment [12] is EKVX NSCLC.
In experiment [13] the test system is SN12C renal.
Experiment [14] deals with UO-31 renal.
The test system of experiment [15] is TK-10 renal.
For experiment [16], the system named is ACHN renal.
The test system of experiment [17] is CAKI-1 renal.
The test system of experiment [18] is A498 renal.
Experiment [19] relates to CCRF-CEM leukemia.

For `Cc1nn(-c2ccccc2)c(Cl)c1/C=N\N=c1/sc2ccccc2n1C`, the growth in experiment [1] is 103%; in experiment [2], 93.3%; in experiment [3], 107%; in experiment [4], 98.6%; in [5], 103%; in [6] it was 89.5%. Also, the growth in experiment [7] was 104%; in experiment [8] it was 87.1%; in experiment [9], 117%; in experiment [10] it was 103%; in [11], 114%; in experiment [12] it was 110%. In addition, the growth is 86.8% in [13]; 93% in experiment [14]; 99.1% in experiment [15]; 107% in [16]; 101% in experiment [17]; 83.1% in experiment [18]. Also, the growth in [19] was 92.7%.

For `CCCCCCCC(=O)OCC/C=C/C1OC1C1OC(=O)/C=C\C=C\C(=O)N(C(C)=O)C(=O)/C=C(/C)CCC2OC2C1OC(=O)NC(C)=O` (centres undefined), the growth in experiment [1] was 84.1%; in experiment [2] it was 50.8%; in experiment [3], 79.3%; in [4], 179%; in experiment [5] it was 69.8%; in [6] it was 84.5%. For the same compound, the growth in experiment [7] is 67.5%; in experiment [8] it was 68%; in experiment [9] it was 54%; in [10] it was 87.1%; in experiment [11] it was 89.8%; in [12] it was 83.5%. In addition, the growth in [13] was 63.2%; in experiment [14] it was 69%; in [15], 37.5%; in experiment [16], 29.2%; in [17], 71%; in experiment [18], 90.7%.

For the compound `Cn1cc(-c2csc(-c3c[nH]c4ccccc34)n2)c2ccnc(Cl)c21`, the growth is -8.86% (active) in experiment [1]; 27.9% in experiment [2]; 77.7% in experiment [3]; 94% in experiment [4]; 48.6% in [5]; 56% in experiment [6]. For the same compound, the growth was 50% in experiment [7]; 84.9% in experiment [8]; 82.6% in experiment [9]; 85.1% in experiment [10]; 94.4% in experiment [11]; 79.6% in experiment [12]. In addition, the growth in [13] was 76.5%; in experiment [14] it was 49.3%; in [15], 77.4%; in experiment [16], 54.2%; in [17], 66.1%; in experiment [18], 53.8%. For the same compound, the growth in experiment [19] was 57.4%.

In the case of `COC1=CC(=O)c2ccccc2C1=O`, the growth in experiment [1] is 99.7%; in experiment [2], 38.9%; in [3], 33.7%; in experiment [4], 105%; in experiment [5], 52.6%; in [6] it was 65.7%. For the same compound, the growth was 47.8% in experiment [7]; 74.2% in [8]; 4.09% (active) in experiment [9]; 90% in experiment [10]; 69.3% in [11]; 110% in [12]. Besides, the growth in experiment [13] is 84.8%; in [14], 71.9%; in experiment [15], 94%; in [16], 75.6%; in experiment [17], 95.6%; in experiment [18], 107%.

In the case of `N#CC1=C(N)Oc2c(cnn2-c2ccc([N+](=O)[O-])cc2[N+](=O)[O-])C1c1ccccc1` (centres undefined), the growth in experiment [1] is 93.2%; in experiment [2], 110%; in experiment [3] it was 86.5%; in experiment [4], 104%; in experiment [5], 102%; in [6], 105%. In addition, the growth in experiment [7] is 97.1%; in experiment [8] it was 93%; in experiment [9] it was 102%; in experiment [10], 106%; in experiment [11], 110%; in [12], 90.6%. Further, the growth in experiment [13] is 101%; in experiment [14], 79.9%; in experiment [15], 99.4%; in experiment [16] it was 103%; in experiment [17], 90.6%; in experiment [18], 50.7%. Besides, the growth in experiment [19] was 79.7%.

For `C[C@H]1[C@H]2[C@H]3CC[C@@H]4[C@@]5(C)CC[C@H](O)C(C)(C)[C@@H]5CC[C@@]4(C)[C@]3(C)CC[C@]23CO[C@]1(C)[C@@H](C(=O)/C=C\c1ccco1)C3`, the growth in experiment [1] was 106%; in [2], 98.1%; in experiment [3] it was 78.4%; in [4] it was 75.3%; in [5], 69.4%; in experiment [6], 92.7%. Moreover, the growth in experiment [7] was 8.55% (active); in experiment [8] it was 7.16% (active); in experiment [9], 89%; in [10], 36.7%; in experiment [11] it was 9.51% (active); in experiment [12] it was 105%. In addition, the growth in experiment [13] is 101%; in [14], 77%; in [15], 97.4%; in [16] it was 44.3%; in experiment [17], 55.8%; in [18], 96.2%. The growth in experiment [19] is 101%.

In the case of `COc1cc(-c2n/c(=C\c3c(O)[nH]c4ccc(Cl)cc34)cc3c2=Nc2ccccc2-3)ccc1F`, the growth in experiment [1] was 46.4%; in experiment [2], -10.3% (active); in [3] it was -39.5% (active); in [4], 2.79% (active); in experiment [5], -88.3% (active); in experiment [6], -8.04% (active). Also, the growth was 27.6% in experiment [7]; 46.5% in experiment [8]; 0.0846% (active) in [9]; 1.48% (active) in experiment [10]; 67.8% in experiment [11]; 51.6% in experiment [12]. The growth in experiment [13] was 3.41% (active); in experiment [14], -61.4% (active); in experiment [15], 1.18% (active); in experiment [16], -41.8% (active); in experiment [17], 62.9%; in experiment [18] it was 96.2%.

As for `CN(CCN(C)c1ccc(C(=N)N)cc1)c1ccc(C(=N)N)cc1`, the growth in [1] is 102%; in experiment [2], 108%; in experiment [3] it was 99.6%; in experiment [4], 121%; in experiment [5], 95.4%; in experiment [6] it was 81.3%. The growth in experiment [7] is 92%; in experiment [8] it was 78.7%; in [9], 99.9%; in [10], 108%; in experiment [11] it was 94.4%; in [12], 94.4%. In addition, the growth in [13] was 74.3%; in experiment [14], 79.8%; in experiment [15] it was 115%; in experiment [16], 105%; in experiment [17], 68.6%; in [18], 71.4%. The growth in experiment [19] was -72% (active).

Source of the values: PubChem BioAssay (NCI).
